Molecules are shown by their SMILES. For some assays here: Entries with a potency or affinity are not part of this list.

Design in all cases: scale not given: direction of the effect not stated beside the values
The target of experiment [1] is Protein translocase subunit SecA (Escherichia coli (strain K12)) (UniProt P10408). The experiment in a line: Assay to Identify E. coli SecA ATPase Inhibitors. Type of experiment: functional. The following applies: 30 µM.
In experiment [2] the target is T1, Ubiquitin-activating enzyme e1, putative (Leishmania donovani (strain BPK282A1)) (UniProt E9BSI1).
T1 sequence (whole entry): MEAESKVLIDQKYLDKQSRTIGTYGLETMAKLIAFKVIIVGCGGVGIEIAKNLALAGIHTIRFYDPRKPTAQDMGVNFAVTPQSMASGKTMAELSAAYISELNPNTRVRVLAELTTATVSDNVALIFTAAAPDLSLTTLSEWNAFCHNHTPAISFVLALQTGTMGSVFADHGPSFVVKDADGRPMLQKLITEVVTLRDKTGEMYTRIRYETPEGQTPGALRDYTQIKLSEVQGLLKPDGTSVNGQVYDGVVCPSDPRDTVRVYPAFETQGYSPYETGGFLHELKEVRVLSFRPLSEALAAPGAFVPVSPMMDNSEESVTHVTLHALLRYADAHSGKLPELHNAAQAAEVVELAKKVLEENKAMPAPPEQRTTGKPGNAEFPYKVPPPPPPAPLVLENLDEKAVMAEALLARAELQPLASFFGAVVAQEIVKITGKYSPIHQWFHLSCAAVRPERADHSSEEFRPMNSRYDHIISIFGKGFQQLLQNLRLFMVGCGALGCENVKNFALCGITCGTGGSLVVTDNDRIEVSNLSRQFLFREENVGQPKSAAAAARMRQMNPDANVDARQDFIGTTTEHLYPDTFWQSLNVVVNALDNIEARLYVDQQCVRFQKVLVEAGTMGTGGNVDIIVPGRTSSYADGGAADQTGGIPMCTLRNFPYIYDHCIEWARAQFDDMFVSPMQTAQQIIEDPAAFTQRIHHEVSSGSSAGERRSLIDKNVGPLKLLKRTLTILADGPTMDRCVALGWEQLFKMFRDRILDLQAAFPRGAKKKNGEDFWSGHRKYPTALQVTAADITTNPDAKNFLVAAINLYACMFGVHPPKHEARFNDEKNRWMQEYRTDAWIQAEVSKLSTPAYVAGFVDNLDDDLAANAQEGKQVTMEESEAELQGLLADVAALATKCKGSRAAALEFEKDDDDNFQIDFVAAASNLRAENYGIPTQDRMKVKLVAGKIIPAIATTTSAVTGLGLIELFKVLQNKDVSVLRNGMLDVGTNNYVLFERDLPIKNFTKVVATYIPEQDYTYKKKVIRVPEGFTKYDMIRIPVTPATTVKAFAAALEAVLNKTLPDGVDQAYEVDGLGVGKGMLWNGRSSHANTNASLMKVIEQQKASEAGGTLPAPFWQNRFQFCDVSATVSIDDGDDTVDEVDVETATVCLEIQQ
Nature of the experiment: Leishmania donovani Ubiquitin Activating Enzyme (LdE1). Type of experiment: functional. The following applies: 30 µM.

The target of experiment [3] is AMP-activated protein kinase, AMPK (Homo sapiens) (UniProt P54646+O43741+P54619+Q9UGJ0+Q9Y478+Q13131+Q9UGI9). The experiment in a line: AMP-dependent Kinase enzyme assay. An in vitro enzyme assay that detects ADP turnover that is directly proportional to AMPK activity. This uses naive AMPK that is activated during the assay with MK-8722. The following applies: 30 µM. It is filed as functional.

Experiment [4] addresses Sialic acid-binding Ig-like lectin 9 (Homo sapiens) (UniProt Q9Y336). The experiment in a line: Hs-Siglec9 ALPHAscreen SOP 20170721. The following applies: 10 µM. In general terms: Alpha assays give light when donor and acceptor beads are brought close together.
In experiment [5] the test system is Trypanosoma cruzi. Nature of the experiment: Trypanosoma cruzi phosphomannomutase and mannose-1-phosphate guanylyltransferase assay. It is filed as functional. The following applies: 10 µM.
Experiment [6] addresses T2, Arginase-2, mitochondrial (Homo sapiens) (UniProt P78540).
T2 sequence (whole entry): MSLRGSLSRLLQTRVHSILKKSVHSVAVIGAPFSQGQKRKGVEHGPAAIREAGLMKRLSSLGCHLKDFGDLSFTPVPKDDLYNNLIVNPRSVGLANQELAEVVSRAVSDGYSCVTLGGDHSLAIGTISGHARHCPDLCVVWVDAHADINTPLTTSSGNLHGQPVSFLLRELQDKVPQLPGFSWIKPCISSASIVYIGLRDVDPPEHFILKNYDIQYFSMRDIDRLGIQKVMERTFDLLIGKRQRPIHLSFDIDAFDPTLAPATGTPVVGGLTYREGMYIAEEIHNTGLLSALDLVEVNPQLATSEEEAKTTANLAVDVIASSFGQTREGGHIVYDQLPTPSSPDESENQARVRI
Nature of the experiment: in vitro enzyme assay to detect the production of urea directly proportional to the activity of Arginase II. Also: in the data most compounds retested in dose-response had high values. It is filed as functional. Conditions: 33.3 µM.

Experiment [7] concerns the target T3, Proteasome subunit beta (Trypanosoma cruzi) (UniProt O96673).
T3 sequence (whole entry): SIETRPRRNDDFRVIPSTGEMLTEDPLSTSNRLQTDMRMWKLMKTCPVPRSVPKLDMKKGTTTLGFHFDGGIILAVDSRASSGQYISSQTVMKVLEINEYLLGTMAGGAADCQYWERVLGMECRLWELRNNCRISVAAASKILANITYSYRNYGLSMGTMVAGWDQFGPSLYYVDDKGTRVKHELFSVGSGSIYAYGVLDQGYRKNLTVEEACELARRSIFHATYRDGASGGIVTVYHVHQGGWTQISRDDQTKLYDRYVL
The experiment in a line: Trypanosoma cruzi proteasome chymotrypsin-like activity (TcProtChymo) assay. Also: in the data most compounds retested in dose-response had high values. Conditions: 9.37 µM. It is filed as functional.

Experiment [8] is filed under the species Homo sapiens. The experiment in a line: To identify inhibition of the IFN signalling (Jak-Stat) pathway via expression of an eGFP reporter gene under the control of an IFN-stimulated response element (ISRE) containing MxA promoter. Type of experiment: functional. The following applies: 30 µM. A general note: Reporter assays use an easily measured gene product as a stand-in for the process of interest.

Experiment [9] addresses T4, Tyrosyl-tRNA synthetase, putative (Trypanosoma cruzi (strain CL Brener)) (UniProt Q4DSP6).
T4 sequence (whole entry): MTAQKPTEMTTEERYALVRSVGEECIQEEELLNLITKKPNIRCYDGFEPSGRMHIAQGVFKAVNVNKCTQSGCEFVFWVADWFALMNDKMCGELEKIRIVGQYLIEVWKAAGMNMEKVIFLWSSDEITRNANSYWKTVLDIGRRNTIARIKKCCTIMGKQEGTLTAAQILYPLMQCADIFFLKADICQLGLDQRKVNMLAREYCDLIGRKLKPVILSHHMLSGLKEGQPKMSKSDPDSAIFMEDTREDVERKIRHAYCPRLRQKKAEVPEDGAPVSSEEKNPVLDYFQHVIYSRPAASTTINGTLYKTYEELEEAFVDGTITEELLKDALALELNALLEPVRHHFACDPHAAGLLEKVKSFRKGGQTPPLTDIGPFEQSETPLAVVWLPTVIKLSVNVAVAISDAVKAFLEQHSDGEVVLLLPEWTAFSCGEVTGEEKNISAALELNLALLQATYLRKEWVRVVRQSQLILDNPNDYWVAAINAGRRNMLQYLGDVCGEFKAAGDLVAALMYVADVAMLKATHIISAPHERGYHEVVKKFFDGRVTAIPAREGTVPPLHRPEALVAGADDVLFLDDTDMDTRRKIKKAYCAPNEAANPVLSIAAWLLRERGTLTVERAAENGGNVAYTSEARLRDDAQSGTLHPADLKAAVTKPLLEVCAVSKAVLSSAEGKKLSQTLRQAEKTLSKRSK
The experiment in a line: Trypanosoma cruzi tyrosyl tRNA synthetase (TcYRS) _High Tyrosine SOP. Also: in the data most compounds retested in dose-response had high values. Conditions: 30 µM. It is filed as functional.

Experiment [10] has as its target T4, Tyrosyl-tRNA synthetase, putative (Trypanosoma cruzi (strain CL Brener)). The experiment in a line: Trypanosoma cruzi tyrosyl tRNA synthetase (TcYRS) SOP. Conditions: 30 µM. Type of experiment: functional.
Experiment [11] has as its target Chromo domain-containing protein 1 (Saccharomyces cerevisiae (strain ATCC 204508 / S288c) (Baker's yeast)) (UniProt P32657). Nature of the experiment: ScCHD-1 Enzyme Inhibition Assay. Also: in the data most compounds retested in dose-response had high values. It is filed as functional. The following applies: 30 µM.

Protein translocase subunit SecA (Escherichia coli (strain K12)), sequence (P10408 whole entry): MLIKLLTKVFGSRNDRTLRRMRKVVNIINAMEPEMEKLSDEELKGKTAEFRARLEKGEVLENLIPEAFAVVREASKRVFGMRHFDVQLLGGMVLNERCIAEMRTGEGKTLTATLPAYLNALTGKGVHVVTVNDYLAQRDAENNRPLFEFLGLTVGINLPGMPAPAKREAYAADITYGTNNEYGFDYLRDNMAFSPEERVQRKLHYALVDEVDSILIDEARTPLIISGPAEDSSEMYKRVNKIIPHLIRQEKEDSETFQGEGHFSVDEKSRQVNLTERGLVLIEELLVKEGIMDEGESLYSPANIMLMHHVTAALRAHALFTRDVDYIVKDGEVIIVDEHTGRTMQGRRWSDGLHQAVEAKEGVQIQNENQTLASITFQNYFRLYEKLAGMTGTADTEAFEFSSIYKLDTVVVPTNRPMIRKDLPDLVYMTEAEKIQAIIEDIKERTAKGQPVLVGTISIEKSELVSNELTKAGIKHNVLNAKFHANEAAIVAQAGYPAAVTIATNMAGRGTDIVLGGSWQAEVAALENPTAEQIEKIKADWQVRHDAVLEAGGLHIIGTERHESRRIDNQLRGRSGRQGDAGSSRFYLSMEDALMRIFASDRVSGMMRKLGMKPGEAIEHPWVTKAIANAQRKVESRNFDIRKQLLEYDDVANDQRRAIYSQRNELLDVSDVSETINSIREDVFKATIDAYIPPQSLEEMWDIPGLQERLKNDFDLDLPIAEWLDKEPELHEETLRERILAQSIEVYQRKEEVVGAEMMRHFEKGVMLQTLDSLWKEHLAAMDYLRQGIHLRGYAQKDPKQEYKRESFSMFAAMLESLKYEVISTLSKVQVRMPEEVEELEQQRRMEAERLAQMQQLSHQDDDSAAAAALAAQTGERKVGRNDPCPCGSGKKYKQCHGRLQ
Sialic acid-binding Ig-like lectin 9 (Homo sapiens), sequence (Q9Y336 whole entry): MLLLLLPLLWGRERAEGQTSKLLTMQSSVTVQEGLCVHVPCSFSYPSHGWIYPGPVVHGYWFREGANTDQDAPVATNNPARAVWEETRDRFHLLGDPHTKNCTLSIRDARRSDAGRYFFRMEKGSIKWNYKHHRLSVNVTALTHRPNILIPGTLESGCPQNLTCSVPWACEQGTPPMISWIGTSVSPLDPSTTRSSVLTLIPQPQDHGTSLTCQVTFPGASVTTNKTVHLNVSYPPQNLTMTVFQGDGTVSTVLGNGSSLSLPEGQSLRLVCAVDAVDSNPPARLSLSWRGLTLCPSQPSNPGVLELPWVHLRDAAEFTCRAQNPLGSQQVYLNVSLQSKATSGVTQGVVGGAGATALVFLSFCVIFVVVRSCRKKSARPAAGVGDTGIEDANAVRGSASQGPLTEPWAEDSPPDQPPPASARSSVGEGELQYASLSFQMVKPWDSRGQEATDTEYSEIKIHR
Chromo domain-containing protein 1 (Saccharomyces cerevisiae (strain ATCC 204508 / S288c) (Baker's yeast)), sequence (P32657 whole entry, the tested form may be a part): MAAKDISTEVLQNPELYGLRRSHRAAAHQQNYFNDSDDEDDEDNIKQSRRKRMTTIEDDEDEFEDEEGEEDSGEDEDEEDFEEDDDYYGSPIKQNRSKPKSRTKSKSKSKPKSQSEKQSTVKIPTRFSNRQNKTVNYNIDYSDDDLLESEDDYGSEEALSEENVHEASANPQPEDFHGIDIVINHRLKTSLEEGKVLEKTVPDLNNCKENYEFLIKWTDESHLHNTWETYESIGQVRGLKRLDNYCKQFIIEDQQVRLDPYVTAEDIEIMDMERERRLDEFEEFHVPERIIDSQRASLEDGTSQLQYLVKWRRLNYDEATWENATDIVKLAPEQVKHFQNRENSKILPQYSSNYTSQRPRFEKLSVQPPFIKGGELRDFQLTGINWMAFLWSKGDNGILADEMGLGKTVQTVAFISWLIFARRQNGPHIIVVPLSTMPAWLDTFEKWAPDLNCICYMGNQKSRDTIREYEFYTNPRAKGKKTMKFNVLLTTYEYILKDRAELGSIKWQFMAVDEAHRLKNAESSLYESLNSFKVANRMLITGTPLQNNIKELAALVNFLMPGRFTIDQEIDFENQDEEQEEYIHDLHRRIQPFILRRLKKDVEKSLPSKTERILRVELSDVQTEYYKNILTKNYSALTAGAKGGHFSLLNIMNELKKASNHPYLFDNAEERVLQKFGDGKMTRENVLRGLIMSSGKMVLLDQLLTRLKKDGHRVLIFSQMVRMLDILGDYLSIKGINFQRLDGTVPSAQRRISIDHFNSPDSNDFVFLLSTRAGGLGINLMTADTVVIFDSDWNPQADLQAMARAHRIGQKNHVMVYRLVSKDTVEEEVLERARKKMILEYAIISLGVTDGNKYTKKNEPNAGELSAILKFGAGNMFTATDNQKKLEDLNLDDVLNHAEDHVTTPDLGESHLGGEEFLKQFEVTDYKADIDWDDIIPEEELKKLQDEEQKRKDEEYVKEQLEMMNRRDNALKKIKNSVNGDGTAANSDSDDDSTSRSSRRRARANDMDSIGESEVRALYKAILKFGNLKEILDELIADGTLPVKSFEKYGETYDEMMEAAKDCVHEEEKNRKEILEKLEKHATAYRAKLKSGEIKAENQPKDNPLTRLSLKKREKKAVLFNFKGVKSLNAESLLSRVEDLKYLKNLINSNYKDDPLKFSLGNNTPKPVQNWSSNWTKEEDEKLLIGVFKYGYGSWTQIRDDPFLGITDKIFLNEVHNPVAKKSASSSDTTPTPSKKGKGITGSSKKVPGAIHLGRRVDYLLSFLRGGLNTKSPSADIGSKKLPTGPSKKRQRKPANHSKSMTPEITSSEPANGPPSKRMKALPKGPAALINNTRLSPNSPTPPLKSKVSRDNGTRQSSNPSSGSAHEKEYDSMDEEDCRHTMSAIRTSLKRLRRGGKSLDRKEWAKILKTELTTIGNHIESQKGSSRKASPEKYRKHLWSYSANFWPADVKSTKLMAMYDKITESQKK

Regarding `Cn1nccc1C1CCN(CC(O)c2cccc(F)c2)CC1` (stereo not given), the Percent Effect in experiment [1] is -3.15%; in experiment [2] it was 5.06%; in experiment [3], 0.204%; in [4], 2.12%; in experiment [5] it was 6.89%; in experiment [6] it was -1.14%. The Percent Effect in [7] was 4.18%; in [8], 15.3%; in experiment [9], -0.493%; in experiment [10], -8.86%; in experiment [11], -4.6%.
Consider `CC(C)CN1CCCn2nc(CNC(=O)c3cccnc3O)cc2C1`, for which the Percent Effect in experiment [1] was -5.79%; in [2], 21.3%; in [3], -6.62%; in experiment [4], 22.5%; in experiment [5], 6.52%; in experiment [6], 5.73%. Besides, the Percent Effect in [7] is 13.2%; in [8], 13.9%; in experiment [9] it was 6.01%; in experiment [10] it was 18.5%; in experiment [11] it was -7.12%.
As to `Cc1cnn(CCNCC(O)COc2ccc(Cl)cc2)c1` (stereo not given), the Percent Effect in experiment [1] was -3.71%; in experiment [2] it was 10.1%; in experiment [3], 0.158%; in [4], 12.9%; in experiment [5] it was 3.12%; in [6], 0.76%. The Percent Effect is -1.88% in experiment [7]; -3.16% in experiment [8]; 3.45% in experiment [9]; 8.86% in experiment [10]; -2.04% in experiment [11].
With `Cc1ncc(CNC(=O)Cc2ccc(Cl)cc2)c(C2CCCN2C)n1` (stereo not given), the Percent Effect is -5.53% in experiment [1]; -1.35% in experiment [2]; 18.1% in experiment [3]; 5% in experiment [4]; -2.96% in [5]; -2.55% in [6]. Moreover, the Percent Effect in experiment [7] was 8.74%; in [8], 1.58%; in [9], -1.07%; in [10], -1.3%; in experiment [11], 0.76%.
On to `COc1cccc2c1ccn2CC(=O)N[C@@H](CCSC)C(=O)O`, for which the Percent Effect is 1.36% in experiment [1]; -1.33% in experiment [2]; -55.8% in [3]; 3.95% in experiment [4]; -0.197% in [5]; -7.57% in [6]. Besides, the Percent Effect is 11.5% in experiment [7]; -11.4% in [8]; 4.23% in experiment [9]; -30.8% in experiment [10]; -0.515% in [11].
Regarding `Cc1ccc(-c2noc(CN3CCOC(Cn4cncn4)C3)n2)cc1` (stereo not given), the Percent Effect in [1] is -4.95%; in [2] it was -5.41%; in [3], 0.576%; in experiment [4], 2.63%; in experiment [5] it was 2.14%; in [6], -2.03%. The Percent Effect is -1.79% in experiment [7]; 8.27% in [8]; 2.97% in experiment [9]; -1.22% in experiment [10]; 5.54% in [11].
As to `Cc1cccc(C2(NC(=O)CCN3C(=O)CCC3=O)CCCC2)c1`, the Percent Effect was -5.83% in [1]; 12.7% in experiment [2]; -1.51% in [3]; 8.26% in experiment [4]; 0.85% in experiment [5]; -2.28% in [6]. In addition, the Percent Effect in [7] was 4.83%; in experiment [8], 0.0333%; in experiment [9], 5.42%; in [10] it was 11.4%; in [11] it was -4.64%.
As for `O=C(c1ccco1)N1CCOCC2(CCN(C3CCOCC3)C2)C1` (stereo not given), the Percent Effect was -0.734% in [1]; 1.33% in experiment [2]; -1.65% in experiment [3]; 3.4% in experiment [4]; -7.47% in experiment [5]; -2.29% in experiment [6]. In addition, the Percent Effect in experiment [7] is 7.95%; in experiment [8] it was 2.53%; in experiment [9], 0%; in experiment [10], 5.13%; in [11] it was -6.06%.
Regarding `C[C@@H]1CN(C2(C(=O)N3CCCCCC3)Cc3ccccc3C2)C[C@H](C)O1`, the Percent Effect in experiment [1] was -2.48%; in experiment [2], 6.94%; in experiment [3], -6.6%; in experiment [4] it was 11%; in experiment [5] it was 6.51%; in experiment [6], 3.97%. Besides, the Percent Effect in experiment [7] was -0.702%; in experiment [8] it was -2.77%; in experiment [9], 2.1%; in experiment [10] it was 2.56%; in experiment [11], -1.63%.
On to `Cc1nc(C)n(C2CCCN(C(=O)Cc3cccnc3)C2)n1` (stereo not given), for which the Percent Effect in [1] was -6.21%; in [2] it was 5.41%; in experiment [3], 2.37%; in experiment [4] it was -1.07%; in experiment [5], 0.586%; in [6], 2.5%. The Percent Effect was 6.17% in experiment [7]; -10.7% in experiment [8]; 5.94% in [9]; 11% in [10]; -2.33% in experiment [11].

Values taken from ChEMBL document CHEMBL3988442, “University of Dundee, Small-Polar-MMV Screening Library” (2021).
